Data: PubChem BioAssay (NCI)
The panel holds about 83,000 compounds, 20% with a hit somewhere; the sample as a whole holds those more often.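 A percent growth of 40 corresponds to 60% growth inhibition; 0 means no net growth; -100 means all cells died. Active threshold: below 10.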 Unmarked numbers belong to inactive results. Activity calls are given as the source filed them.

The molecules below were run on HL-60(TB) leukemia (assay: NCI-60 one-dose screen, 48 h (100 = growth as untreated, 0 = no growth, -100 = all killed)). Settings: 10 µM unless noted.
In the case of `CCC1(CC)C(OC)NC(Br)=C(C#N)C1(C#N)C(N)=O` (stereo not given), the growth is reported as 93.1%.
For `COc1ccc2nc3cc([N+](=O)[O-])ccc3c(NNc3ccccc3)c2c1`, the growth was 121%.
For `COC(=O)C1(CC(C)=O)NC(=S)NC(=O)C1C#N` (stereo not given), the growth was 102%.
`O=C(C(=O)c1cccnc1)c1cccnc1` was tested, and the growth was 104%.
`CC[N+](CC)(CCOCCOCC[N+](CC)(CC)Cc1ccc([N+](=O)[O-])cc1)Cc1ccc([N+](=O)[O-])cc1` gave a growth of 93.4%.
With `O=S(=O)(NCCNc1nccc(-c2c(-c3ccc(F)c(O)c3)nc3sccn23)n1)c1ccccc1` the growth was 71%.
With `C#CCn1cc(C=C2C(=O)N(C)C(=O)N(C)C2=O)c2cc(Cl)ccc21` the growth was 105%.
With `CC1(C)CC([P+](c2ccccc2)(c2ccccc2)c2ccccc2)=NN1` the growth was -49.2% (active).
In the case of `CC(=O)OC[C@H]1O[C@H](OC(C)=O)[C@H](NC(=O)/C=C/CCl)[C@@H](OC(C)=O)[C@@H]1OC(C)=O`, the growth is reported as 96.4%.
`O=C(Nc1ccc(-n2cc(-c3ccncc3)c(-c3ccc(O)c(Cl)c3)n2)cc1)c1cc(C(F)(F)F)cc(C(F)(F)F)c1` was tested, and the growth was 84.4%.
With `COc1ccc(Nc2ncccc2NC(=O)c2cn(Cc3cccc(Oc4ccccc4)c3)nn2)cc1OC` the growth was 55.8%.
With `COC(=O)c1ccc(C(=Nc2ccc(N(C)C(=O)CN3CCN(C)CC3)cc2)c2c(O)[nH]c3ccc(C(=O)OC)cc23)cc1` the growth was 14.4%.
`CN(C)c1ccc2[nH]c3c(C(N)=O)cc(=O)c(=O)c=3oc2c1` was tested, and the growth was -2.19% (active).
`CC(C)CSc1oc(-c2ccccc2)nc1S(=O)(=O)c1ccccc1` gave a growth of 82%.
Work on `COC(=O)[C@]12CC[C@@H](C)[C@H](C)[C@@H]1C1=CC[C@@H]3[C@@]4(C)C(C=O)=C[C@@](C)(COC(C)=O)[C@@H]4C(=O)C[C@@]3(C)[C@]1(C)CC2` yielded a growth of 29.8%.
With `O=C1C(Cl)=C(N=Nc2c(Cl)c(O)c3ccccc3c2O)C(=O)c2ccccc21` the growth was 90.7%.
`COc1cccc(-c2cc3c(O)cc(C#N)cc3[nH]2)c1` was tested, and the growth was 21.3%.
In the case of `C=CC(=O)Nc1cccc(Nc2nc(SC)nc(-c3cccc([N+](=O)[O-])c3)c2C#N)c1`, the growth is reported as 63.4%.
`Nc1cc2c(cc1Br)[nH]c(=O)c1ccccc12` was tested, and the growth was 91%.
Work on `COc1cc(OC)c2c(=O)c3c(CC=C(C)C)cc(OC)c(O)c3oc2c1` yielded a growth of 96.7%.
`CCNc1cc(S(=O)(=O)O)ccc1C` gave a growth of 93.8%.
For `C1=C(Cc2ccccc2)n2cnc3ncnc(c32)S1`, the growth was 75.1%.
`O=NN(Cc1cccnc1)C(=O)NC1CCCCC1` gave a growth of 120%.
`NC(N)=Nc1nc2ccccc2n2c1nc1ccccc12` gave a growth of 37.7%.
`COC(=O)[C@@]12CC[C@@H](C)[C@]3(C[C@@H](c4ccoc4)OC3=O)[C@H]1CC[C@@H]1O[C@@]12C` showed a growth of 104%.
Molecule `O=C(NCCNc1nccc(-c2c(-c3cccc(O)c3)nc3sccn23)n1)Nc1cc(C(F)(F)F)cc(C(F)(F)F)c1` has a growth of 97.3%.
`O=C(Nc1ccccc1Cl)c1c[nH]c(=O)c(-c2ccc(N3CCCOC4(CC4)C3)cc2)c1` showed a growth of 28.3%.
`O=C(CSc1ccc(Cl)cc1)Nc1ccc(-c2nc3ccccc3s2)c(Cl)c1` gave a growth of 63.4%.
In the case of `C=C(CN=[N+]=[N-])[C@@H]1CC[C@]2(C)[C@H](CC[C@@H]3[C@H]4[C@H]5OC(=O)[C@@]4(CCC5(C)C)CC[C@]32C)[C@@]1(C)CCC#N`, the growth is reported as 22.7% [100 µM].
With `O=C(Cn1nc(-c2cccc3ccccc23)ccc1=O)NCc1cccc(Cl)c1` the growth was 22.3% [50 µM].
For `CN1C(=O)C2(SCC(C(=O)NCC(=O)OC(C)(C)C)N2C(=O)C2CCCCC2)c2ccccc21` (stereo not given), the growth was 93.7%.
In the case of `COc1cc(C2Cc3ncccc3-c3[nH]c(=O)c4cccnc4c32)cc(OC)c1OC` (stereo not given), the growth is reported as -2.08% (active).
`O=CCCCC(O)C=O` (stereo not given) was tested, and the growth was 92.2%.
With `COc1ccc(C2=NN(C=O)C(c3ccc(Oc4nc5c(c(=O)n(C)c(=O)n5C)n4C)c(OC)c3)C2)cc1` (stereo not given) the growth was 90.3%.
Work on `CCNC(=O)c1[nH]cc(-c2ccc(OC)cc2)c1-c1cc(OC)cc(OC)c1` yielded a growth of 82.1%.
In the case of `COc1cc(NC2CCCCC2O)c2nc(-c3ccc(Cl)cc3)ccc2c1` (stereo not given), the growth is reported as 81.9%.
For `CC(C)C(=O)Nc1ccc(-c2nc(-c3cccc(OCCN4CCOCC4)c3)c(-c3ccnc(Br)c3)[nH]2)cc1`, the growth was -28.5% (active).
Molecule `CCCCOc1nc2ccc(Cl)cc2cc1/C=C/C(=O)/C=C1/CC(c2cc3cc(Cl)ccc3nc2OCCCC)Nc2ccccc2N1` (stereo not given) has a growth of 101%.
`CCCCN1C(=O)CC(SC2CC(=O)N(CCCC)C2=O)C1=O` (stereo not given) showed a growth of 132%.
For `CCN(CC)c1ccc(/C=C/C(=O)c2cccc(NS(C)(=O)=O)c2)cc1`, the growth was 9.82% (active).
